Hits are enriched below; roughly 2.4% of the tested compounds scored in any of these assays.
MEKK3 PB1 HTS – MEKK3-MEK5 PB1 interaction, increase or decrease | Q99759 | bead-based flow cytometry, Alexa488-MEK5 binding to MEKK3; actives lie on both sides; 0 = blocked by unlabeled MEK5, 100 = vehicle | binding response (% of control), % at 10 µM | 290,000 tested, 1.4% active;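 active = binding response more than 3 SD above or below the average of its plate-row segment, actives on both sides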;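 note: Alexa488 bead fluorescence after subtracting the streptavidin-only scavenger bead signal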
Target sequence (Q99759 whole entry, looked up): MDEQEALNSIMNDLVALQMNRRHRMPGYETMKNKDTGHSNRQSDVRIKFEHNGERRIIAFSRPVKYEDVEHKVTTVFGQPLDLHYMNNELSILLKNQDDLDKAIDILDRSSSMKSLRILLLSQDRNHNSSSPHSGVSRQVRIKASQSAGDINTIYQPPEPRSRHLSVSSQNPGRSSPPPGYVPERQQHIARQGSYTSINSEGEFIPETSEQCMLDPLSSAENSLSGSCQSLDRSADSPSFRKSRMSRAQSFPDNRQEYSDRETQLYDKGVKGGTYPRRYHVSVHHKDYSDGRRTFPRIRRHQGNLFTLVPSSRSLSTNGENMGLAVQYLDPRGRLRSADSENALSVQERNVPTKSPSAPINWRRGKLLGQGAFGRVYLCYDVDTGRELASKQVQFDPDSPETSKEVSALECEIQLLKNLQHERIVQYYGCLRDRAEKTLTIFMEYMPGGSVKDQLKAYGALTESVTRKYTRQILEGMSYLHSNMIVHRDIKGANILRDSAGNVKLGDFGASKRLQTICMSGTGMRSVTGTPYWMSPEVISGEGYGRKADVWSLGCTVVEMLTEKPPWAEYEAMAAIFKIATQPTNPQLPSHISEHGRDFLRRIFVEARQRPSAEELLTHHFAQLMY
MEKK2wt PB1 HTS – raises or lowers MEK5 binding to wildtype human MEKK2 PB1 domain | Q9Y2U5 | bead flow cytometry, Alexa488-MEK5 binding to MEKK2 WT; actives lie on both sides | binding response (% of control), % at 10 µM | 290,000 tested, 1.1% active | AID 1531; in the data active = binding response below about 67% or above about 130%
MEKK2mut PB1 HTS – signal of MEK5 binding to mutant human MEKK2 PB1 domain; bead flow cytometry, Alexa488-MEK5 binding to MEKK2 mutant; percent response, % at 10 µM; 290,000 tested, 0.35% active; AID 1530; in the data active = percent response above about 24%, passing the limit was not always enough
Arbovirus inh – blocks arbovirus infection | 200,000 tested, 0.37% active | arbovirus infection cell-based antiviral screen | inhibition, % at 10 µM; in the data active = inhibition above about 30%
Pf gamet viab – P. falciparum stage V gametocyte viability inhibition; inhibition, % at 10.9 µM; P. falciparum stage V gametocytes, ATP luminescence, 24 h; 150,000 tested, 0.065% active; AID 743093;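 active = inhibition above the mean plus 3 SD of compounds within the control limits, set per campaign, cut at about 38% in these data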
MEKK2wt confirm – raises or lowers MEK5 binding to wildtype human MEKK2, retest; binding response (% of control), % at 10 µM; bead flow cytometry, Alexa488-MEK5 binding to MEKK2 WT; actives lie on both sides; shares compounds with MEKK3 PB1 HTS; 5,900 tested, 2.4% active; in the data active = binding response below about 16% or above about 210%; inactive = in between
MEKK2mut-MEK5 – signal of MEK5 binding to mutant human MEKK2, retest; shares compounds with MEKK3 PB1 HTS; bead flow cytometry, Alexa488-MEK5 binding to MEKK2 mutant; percent response, % at 10 µM; 5,900 tested, 2% active; AID 1893; in the data active = percent response mostly above about 71%, no sharp cut-off; inactive = mostly below about 38%;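 note: higher means compound restores mutant binding toward wildtype level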
MEKK3 confirm – MEKK3-MEK5 PB1 inhibition, single concentration confirmation; shares compounds with MEKK3 PB1 HTS; binding response (% of control), % at 10 µM; bead flow cytometry, Alexa488-MEK5 binding to MEKK3; stronger effect = lower value; 5,900 tested, 1.8% active;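 active = binding response below 72% of control, or above a set upper limit, though filed actives all read lower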
A number is an active result; i = inactive; nt = no result given; [ ] = another dose, or the depositor's remark.

SMILES | MEKK3 PB1 HTS | MEKK2wt PB1 HTS | MEKK2mut PB1 HTS | Arbovirus inh | Pf gamet viab | others
O=C(CCC(=O)N1CC2C[C@@H](C1)Cn1c2cccc1=O)NCCc1ccccc1F | i | i | i | nt | nt
Cc1ccc(CC2C(=O)N(C)C(=O)N(C)C2=O)s1 | i | i | i | 81 | i
NC(N)=N/N=C/c1cn(-c2ccccc2)nc1-c1cccs1 | i | 184 | i | i | i
COc1cc(CNCCc2ccc3c(c2)OCO3)ccc1O | i | i | i | nt | i
COc1ccc(CC(C)NCCC(c2ccccc2)c2ccccc2)cc1 (stereo not given) | i | 171 | 28 | nt | i | MEKK2wt confirm=i;MEKK2mut-MEK5=i;MEKK3 confirm=i
Cc1nn(Cc2c(Cl)cccc2Cl)c(Cl)c1C(=O)O | i | -4.0 | i | i | i
O=C1NC(=O)N(Cc2ccc(F)cc2)C(=O)/C1=C\c1ccc(N2CCCC2)cc1 | i | 18 | i | nt | i
c1ccc(C(OCCN2CCNCC2)c2ccccc2)cc1 | i | i | i | i | nt
CCCC/C(=N/O)c1c(C)[nH]c2ccccc12 | i | i | i | i | nt
O=C(N/N=C/c1c(O)n(Cc2ccc(F)cc2)c(=O)[nH]c1=O)c1ccccc1O | i | i | i | 55 | i
COc1ccc(Cn2c(O)c(/C=N/NC(=O)c3ccccc3O)c(=O)[nH]c2=O)cc1 | i | i | i | i | nt
CC(Cc1ccccc1)NC(N)=O (stereo not given) | i | i | i | nt | nt
CC1CN(c2ccc([N+](=O)[O-])cc2Cl)CCN1 (stereo not given) | i | i | i | i | i
CCOc1ccc(C(C)=O)cc1Cn1ccsc1=N | i | 145 | i | nt | nt
C[n+]1c(-c2ccccc2)sc2ccccc21 | i | i | i | nt | i
COc1cc(/C=C/C(=O)c2c(O)n(CCc3ccccc3)c(=O)[nH]c2=O)ccc1O | i | i | i | 46 | i
Brc1ccc2c(c1)C(OC1CN3CCC1CC3)c1ccccc1CS2 (stereo not given) | i | 156 | i | i | nt | MEKK2wt confirm=i;MEKK2mut-MEK5=i;MEKK3 confirm=i
O=C(N/N=C/c1c(O)n(CCc2ccc(F)cc2)c(=O)[nH]c1=O)c1ccncc1 | i | i | i | i | i
CC(=O)c1c(O)n(-c2cccc(Cl)c2)c(=O)[nH]c1=O (tested in a mixture with another compound) | 128 | i | i | nt | i | MEKK2wt confirm=i;MEKK2mut-MEK5=i;MEKK3 confirm=i
O=c1c2ccccc2nc(-c2cccs2)n1-c1ccccc1 | i | i | i | i | nt
COC(=O)C1=C(c2ccc(F)cc2F)C[C@@H]2CC[C@H]1N2C(=O)NC1Cc2ccccc2C1 | nt | nt | nt | nt | i
O=C(N/N=C/c1c(O)n(Cc2ccccc2)c(=O)[nH]c1=O)c1ccccc1O | i | i | i | 58 | i
N#CC(C#N)=NNc1ccc(-n2ccc(C(F)(F)F)n2)cc1 | i | i | i | nt | i
O=C1NC(=O)N(c2ccc(F)cc2)C(=O)/C1=C/c1ccc(N2CCOCC2)cc1 | i | i | i | i | i
Cc1cc(C)n(-c2ccc(NN=C(C#N)C#N)cc2)n1 | 40[inhibitor] | 43[inhibitor] | i | nt | i | MEKK2wt confirm=i;MEKK2mut-MEK5=i;MEKK3 confirm=i
SMILES | MEKK3 PB1 HTS | MEKK2wt PB1 HTS | MEKK2mut PB1 HTS | Arbovirus inh | Pf gamet viab | others
O=C(N/N=C/c1c(O)n(CCc2ccccc2)c(=O)[nH]c1=O)c1ccncc1 | i | i | i | 32 | i
c1ccc2nc(OCCN3CC3)ccc2c1 | i | 181 | 32 | nt | nt | MEKK2wt confirm=i;MEKK2mut-MEK5=i;MEKK3 confirm=i
CC[n+]1c(/C=C/C=C/c2ccc(N(C)C)cc2)sc2ccccc21 | i | -5.0 | i | nt | i
CN(C)c1ccc(/C=C/C=C/c2sc3ccccc3[n+]2C)cc1 | i | 4.0 | i | nt | i
COc1cc(CNCCc2ccc3c(c2)OCO3)cc(OC)c1OC | 47[inhibitor] | i | i | i | i | MEKK2wt confirm=i;MEKK2mut-MEK5=i;MEKK3 confirm=i
Cc1ccc(/C=C2/Sc3ccc(C(=O)N4CCC5(CC4)OCCO5)cc3NC2=O)cc1 | i | i | i | nt | nt
COc1ccc(C(=O)OC2C[C@H]3CC[C@@H](C2)N3O)cc1OC (stereo not given in full) | i | i | i | nt | nt
